High-throughput results: PubChem, University of Kansas High Throughput Screening Laboratory
Many of the other results were omitted from the sample, so hits are more common in it than they were.
mHTT CaM bind: disrupts binding of mutant huntingtin to calmodulin; AID 1671202; P42858; inhibition, % at 15 µM; actives 3.6% (n = 190,000); AlphaScreen His-mHTT/GST-CaM binding, luminescence
Target sequence (P42858 whole entry, looked up, change not shown): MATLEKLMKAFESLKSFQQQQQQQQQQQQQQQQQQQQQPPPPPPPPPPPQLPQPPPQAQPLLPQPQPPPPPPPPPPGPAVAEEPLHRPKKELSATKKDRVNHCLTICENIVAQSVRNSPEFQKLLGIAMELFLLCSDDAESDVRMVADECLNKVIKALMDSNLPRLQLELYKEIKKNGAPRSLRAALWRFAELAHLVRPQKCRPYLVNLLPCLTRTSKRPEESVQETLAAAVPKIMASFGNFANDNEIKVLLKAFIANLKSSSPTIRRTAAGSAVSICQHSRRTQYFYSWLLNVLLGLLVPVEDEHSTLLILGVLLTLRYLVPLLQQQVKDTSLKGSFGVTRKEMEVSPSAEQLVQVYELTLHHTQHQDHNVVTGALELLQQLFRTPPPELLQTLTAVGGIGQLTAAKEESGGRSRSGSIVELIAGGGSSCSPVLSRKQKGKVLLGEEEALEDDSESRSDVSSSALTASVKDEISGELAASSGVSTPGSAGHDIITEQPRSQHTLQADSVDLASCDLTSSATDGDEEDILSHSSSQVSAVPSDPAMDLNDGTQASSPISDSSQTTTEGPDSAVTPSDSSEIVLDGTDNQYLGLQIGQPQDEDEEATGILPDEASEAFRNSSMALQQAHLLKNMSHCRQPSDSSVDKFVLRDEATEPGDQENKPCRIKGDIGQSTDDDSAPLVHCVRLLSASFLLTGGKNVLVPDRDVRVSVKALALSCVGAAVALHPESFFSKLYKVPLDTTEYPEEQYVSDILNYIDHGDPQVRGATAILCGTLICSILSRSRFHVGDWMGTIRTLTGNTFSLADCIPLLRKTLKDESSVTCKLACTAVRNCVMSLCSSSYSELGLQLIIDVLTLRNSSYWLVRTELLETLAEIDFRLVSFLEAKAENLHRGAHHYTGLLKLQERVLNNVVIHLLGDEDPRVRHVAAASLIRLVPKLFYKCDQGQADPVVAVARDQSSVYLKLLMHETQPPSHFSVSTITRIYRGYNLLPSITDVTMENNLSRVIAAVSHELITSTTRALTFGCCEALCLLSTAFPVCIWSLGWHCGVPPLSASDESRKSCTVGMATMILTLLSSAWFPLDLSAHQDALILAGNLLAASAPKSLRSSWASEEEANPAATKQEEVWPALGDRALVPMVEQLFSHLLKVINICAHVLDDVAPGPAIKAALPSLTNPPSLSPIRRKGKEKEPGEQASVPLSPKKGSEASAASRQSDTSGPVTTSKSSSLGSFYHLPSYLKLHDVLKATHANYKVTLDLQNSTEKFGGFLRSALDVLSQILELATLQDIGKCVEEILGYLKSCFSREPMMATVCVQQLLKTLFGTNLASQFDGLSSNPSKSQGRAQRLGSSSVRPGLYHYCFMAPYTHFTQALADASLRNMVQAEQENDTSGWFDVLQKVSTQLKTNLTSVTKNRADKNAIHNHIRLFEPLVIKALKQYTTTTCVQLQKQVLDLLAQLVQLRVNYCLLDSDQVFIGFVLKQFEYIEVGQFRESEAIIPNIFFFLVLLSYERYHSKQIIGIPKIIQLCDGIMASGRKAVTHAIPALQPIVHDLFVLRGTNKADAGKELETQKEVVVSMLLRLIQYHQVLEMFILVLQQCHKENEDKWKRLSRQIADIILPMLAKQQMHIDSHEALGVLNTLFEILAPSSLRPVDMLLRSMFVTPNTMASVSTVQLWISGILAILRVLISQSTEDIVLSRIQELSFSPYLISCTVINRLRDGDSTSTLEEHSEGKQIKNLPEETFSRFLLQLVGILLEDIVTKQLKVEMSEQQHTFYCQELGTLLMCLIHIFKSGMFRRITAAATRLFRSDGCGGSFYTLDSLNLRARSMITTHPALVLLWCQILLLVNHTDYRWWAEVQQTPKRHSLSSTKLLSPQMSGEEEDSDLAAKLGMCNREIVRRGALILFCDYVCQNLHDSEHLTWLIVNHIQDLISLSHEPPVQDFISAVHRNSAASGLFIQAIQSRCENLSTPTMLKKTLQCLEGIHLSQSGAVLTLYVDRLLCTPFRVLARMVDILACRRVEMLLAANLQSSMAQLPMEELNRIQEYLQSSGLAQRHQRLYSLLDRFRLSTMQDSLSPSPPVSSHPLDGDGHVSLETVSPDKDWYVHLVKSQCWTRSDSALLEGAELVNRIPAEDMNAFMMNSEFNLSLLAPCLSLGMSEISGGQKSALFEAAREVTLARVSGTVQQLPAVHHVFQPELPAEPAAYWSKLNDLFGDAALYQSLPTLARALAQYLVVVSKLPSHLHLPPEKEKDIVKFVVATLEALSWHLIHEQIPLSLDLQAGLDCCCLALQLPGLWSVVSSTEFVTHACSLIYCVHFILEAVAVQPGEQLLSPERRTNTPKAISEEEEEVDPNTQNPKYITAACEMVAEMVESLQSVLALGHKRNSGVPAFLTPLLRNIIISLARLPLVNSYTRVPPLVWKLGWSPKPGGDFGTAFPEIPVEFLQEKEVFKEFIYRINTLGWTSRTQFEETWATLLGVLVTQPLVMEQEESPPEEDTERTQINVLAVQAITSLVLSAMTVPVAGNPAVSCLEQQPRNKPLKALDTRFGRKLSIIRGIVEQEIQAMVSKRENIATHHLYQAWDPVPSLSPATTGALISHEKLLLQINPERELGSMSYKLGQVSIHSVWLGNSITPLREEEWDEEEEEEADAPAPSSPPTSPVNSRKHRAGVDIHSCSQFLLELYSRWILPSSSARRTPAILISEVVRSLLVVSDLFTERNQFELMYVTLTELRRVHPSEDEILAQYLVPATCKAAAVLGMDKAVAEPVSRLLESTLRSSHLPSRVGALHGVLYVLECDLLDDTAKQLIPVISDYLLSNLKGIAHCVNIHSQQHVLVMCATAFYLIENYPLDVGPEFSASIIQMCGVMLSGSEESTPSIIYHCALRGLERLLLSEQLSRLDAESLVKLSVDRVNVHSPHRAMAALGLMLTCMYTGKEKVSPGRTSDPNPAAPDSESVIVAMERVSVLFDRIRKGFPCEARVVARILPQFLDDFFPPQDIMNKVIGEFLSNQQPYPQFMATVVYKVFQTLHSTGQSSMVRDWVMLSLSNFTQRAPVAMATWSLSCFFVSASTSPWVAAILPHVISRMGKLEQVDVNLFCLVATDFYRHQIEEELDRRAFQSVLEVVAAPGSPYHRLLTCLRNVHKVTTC
Pf apPOL inh: Pf-apPOL DNA polymerase inhibition; actives 0.25% (n = 210,000); inhibition, % at 10 µM; Recombinant Pf-apPOL, molecular beacon fluorescence, 1.5 h
Of the large screens only hits and unclear results are named; the others gave an inactive call; ! = not active in a repeat. Cut-off read from the data, not from the text of the source: active = inhibition above about 50%; inactive = the rest.

O=[N+]([O-])c1ccc(NC(c2ccco2)c2ccc3cccnc3c2O)cc1 (stereo not drawn)	mHTT CaM bind 100
O=C1CCC(C(=O)NC2C3CC4CC(C3)CC2C4)=NN1 (stereo not drawn)	none (no result: Pf apPOL inh)
CC(CCC(=O)NN=Cc1c[nH]c2ccccc12)C1CCC2C3C(O)CC4CC(O)CCC4(C)C3CCC12C (stereo not drawn)	mHTT CaM bind 100
CCCn1nc(-c2nonc2N)nc1-c1nonc1N	none
COc1ccc(C(=O)c2ccco2)cc1	Pf apPOL inh 55.8
CN(C)c1ccc(N2CC(C(=O)O)CC2=O)cc1 (stereo not drawn)	none
Cn1nc(C(=O)NCc2ccc(Cl)cc2)c2c1CCN(C(=O)CC1CCCC1)C2	none
Cc1ccc(NC(=O)NCCC2CCN(S(=O)(=O)c3ccc(F)cc3)CC2)cc1F	none
N#CC1=C2N=C(N)c3c(sc4c3CCCCC4)N2C2=C(C(=O)CCC2)C1c1cccnc1 (stereo not drawn)	mHTT CaM bind 61
O=C(CSCc1cccc(Br)c1)N1CCCCC1	none
CSc1cccc(NC(=O)CN2CCC3(CC2)N=C(c2ccc(C)cc2)C(=O)N3)c1	none
CCOc1ccc2c(c1)C(=O)c1cc(OCC(=O)O)ccc1-2	none
COc1ccc(OCC(=O)Nc2cccc(-c3nc4ncccc4o3)c2)cc1	none
Cc1cc(C)c(S(=O)(=O)N2CCCC(C)(C(=O)NCc3ccccc3)C2)c(C)c1 (stereo not drawn)	mHTT CaM bind 59
CC1CCc2c(sc3ncnc(SCC(N)=O)c23)C1 (stereo not drawn)	none
COc1cccc(C2C=C(c3ccc(C)cc3)Nc3ncnn32)c1 (stereo not drawn)	none
COCCn1c(-c2ccccc2)cnc1SCC(=O)Nc1ccccc1	none
O=C(c1cc(F)cc(F)c1)N1CCC(n2c(-c3ccco3)nc3cccnc32)C1 (stereo not drawn)	none
Cc1ccccc1C(=O)N1CC(=O)Nc2ccc(F)cc2C1c1ccc(F)cc1 (stereo not drawn)	none
COc1ccccc1N(C)c1cc2c(c3c1ccn3C)C1CCC2C1 (stereo not drawn)	mHTT CaM bind 83
Cc1ccc(-c2ccccc2N)o1	none
CN(CC#CC(C)(C)O)Cc1ccccc1	none
Cc1ccc(C=C2Oc3cc(OCC(=O)OC(C)(C)C)ccc3C2=O)cc1	none
COc1cc(CCCO)cc(-c2cc(CCCO)cc(OC)c2O)c1O	none
COc1cccc(-c2nc(C3CCN(C(=O)c4cc5ccccc5[nH]4)CC3)no2)c1	none
COC(=O)c1[nH]c2c(c1C)C(=O)CC(C)(C)C2	none (no result: Pf apPOL inh)
CCOc1cc(/C=C2\C(=O)NN(c3cccc(Br)c3)C2=O)cc(Cl)c1OCC	mHTT CaM bind 98
O=C1S/C(=C\c2ccc(O)c([N+](=O)[O-])c2)C(=O)N1c1ccccc1	none
COc1cccc(C(=O)N2CCN=C2SCc2cccc(F)c2)c1OC	Pf apPOL inh 59.1
COC(=O)C1=C(N)Oc2c(oc(CO)cc2=O)C1c1ccc(OC)c(OC)c1 (stereo not drawn)	none
COc1ccccc1/C=c1\sc2nc(=O)c(Cc3ccccc3)nn2c1=O	none
COc1ccccc1C1C(C#N)=C(N)SC(N)=C1C#N	none
CCOc1ccc(S(=O)(=O)N(C)C)c2ccccc12	none
C=CCN1C(=O)C(=O)c2cc(Br)ccc21	none
Cc1nc2c(C(=O)NC3CCCCC3)cnn2c(C)c1Cc1cccc(Cl)c1	mHTT CaM bind 61
CC1CCN(C(=O)C2c3ccccc3CCN2CC(=O)Nc2cccc(Cl)c2)CC1 (stereo not drawn)	mHTT CaM bind 59
CCN1c2ccc(F)cc2C(=O)NC12CCN(C(=O)Cc1ccc(C)cc1)CC2	none
Clc1nc(Nc2ccccc2)nc(Nc2ccccc2)n1	none
Cc1cc([N+](=O)[O-])nn1CC(=O)Nc1ccccc1C(F)(F)F	none
COc1cc(OC)cc(C(=O)Nc2ccc(N(C)C)cc2)c1	none
COc1cc(OC)nc(N2C(=O)CC(Cc3ccccc3)C2=O)n1 (stereo not drawn)	none
Cc1cc(C)cc(C(=O)N2CCCC(C(=O)NCc3cccc(Br)c3)C2)c1 (stereo not drawn)	none
O=C(Cc1ccccc1)NCCCc1ccccc1	none
COc1ccc(OC)c(C2C(C(=O)Nc3ccccc3OC)=C(C)Nc3nnnn32)c1 (stereo not drawn)	none
N#Cc1nc(COc2ccccc2Cl)oc1N1CCCCC1	none
O=C(Nc1nc(-c2nc3ccccc3s2)cs1)c1ccno1	none
Cc1cccc(C(=O)Nc2c3c(nn2-c2cccc(C)c2C)CSC3)c1	none
O=C(Nc1ccc(Oc2ccc3c(c2)C(=O)NC3=O)cc1)c1cccs1	none
O=C(Nc1ccc(Br)cc1)/C(=C1\Nc2ccc([N+](=O)[O-])cc2N1)[N+](=O)[O-]	Pf apPOL inh 52
COc1cccc(CC(=O)Nc2nnc(C3CC(=O)N(c4ccccc4)C3)o2)c1 (stereo not drawn)	mHTT CaM bind 86.5
Cc1cc(C(=O)Nc2nc(-c3ccccn3)cs2)on1	mHTT CaM bind 100
COc1cccc(-c2nc(C3CCN(C(=O)c4cccc(C)c4)CC3)no2)c1	none
CN(C)c1ccc(NC(=O)c2ccncc2)cc1	mHTT CaM bind 70
O=C(Nc1ccc(F)cc1F)N1CC2CC1CC2NS(=O)(=O)c1ccccc1 (stereo not drawn)	none
COc1ccc(S(=O)(=O)N2CCC(c3ccncc3)CC2)cc1Cl	none
O=C(NC(c1ccccc1Cl)c1ccc2cccnc2c1O)c1ccccc1 (stereo not drawn)	mHTT CaM bind 73.0
O=C(COc1ccc(Cl)cc1)Nc1cccc(-c2nc3ncccc3o2)c1	mHTT CaM bind 50!
CCOC(=O)c1cccc(NC(=O)N2CCC3(CC2)Nc2cc(F)ccc2-n2cccc23)c1	mHTT CaM bind 67.9
O=C(C[C@H]1C(=O)N(Cc2cccnc2)C[C@@H]1Cc1ccccc1)Nc1ccccc1	none
Cc1[nH]c2ccccc2c1SCCNC(=O)c1c(F)cccc1F	none
O=C(Nc1ccc(Cl)c(Cl)c1)c1ccc(F)c(S(=O)(=O)NC2CCCC2)c1	mHTT CaM bind 65
COc1cccc(C(=O)NCc2ccc(Cl)cc2Cl)c1OC	none
Cc1c(Cl)cccc1S(=O)(=O)NCC(O)c1ccc(C(F)(F)F)cc1 (stereo not drawn)	mHTT CaM bind 68
COc1ccc(S(=O)(=O)NCc2ccc3c(c2)OCO3)cc1OC	none
Oc1cccc(Nc2nc(-c3ccccc3)cs2)c1	none
O=C(NCC1CCS(=O)(=O)C1)c1cc(-c2cccs2)[nH]n1 (stereo not drawn)	none
CN1c2cc(C(=O)NCCCc3ccccc3)ccc2C(=O)N2CCCCC21 (stereo not drawn)	none
O=C(O)c1cc(N2C(=O)C=CC2=O)ccc1Cl	Pf apPOL inh 55 (no result: mHTT CaM bind)
Cc1c2cc(O)c(=O)cc-2oc2cc(O)c(O)cc12	mHTT CaM bind 100 (no result: Pf apPOL inh)
COc1ccc2nc(SCC(=O)Nc3ccc(C)c(Cl)c3)[nH]c2c1	none
COc1ccccc1CC(=O)N1CCC2(C1)NCc1ccccc1NC2=NC(C)(C)C (stereo not drawn)	none
COc1c(Cl)cc(/C=C2\C(=O)NN(c3ccccc3)C2=O)cc1Cl	mHTT CaM bind 96
CCc1ccccc1NC(=O)c1c(NC(=O)c2ccco2)sc2c1CCC2	none
COc1ccccc1NC(=O)CN1CCC2(CC1)N=C(c1cccc(C)c1)C(=O)N2	mHTT CaM bind 50
